{
  "source": "PubChem BioAssay AID2427",
  "about": "(National Center for Advancing Translational Sciences (NCATS), 2010)",
  "note": "Activity calls are given as the source filed them.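 Rule for the calls: active = melting temperature shift above 3 C; inconclusive = shift above 1 C but not above 3 C; inactive = the rest.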",
  "data": [
    {"target": "15-hydroxyprostaglandin dehydrogenase [NAD(+)] (Homo sapiens) (UniProt P15428)", "sequence (P15428 whole entry, looked up)": "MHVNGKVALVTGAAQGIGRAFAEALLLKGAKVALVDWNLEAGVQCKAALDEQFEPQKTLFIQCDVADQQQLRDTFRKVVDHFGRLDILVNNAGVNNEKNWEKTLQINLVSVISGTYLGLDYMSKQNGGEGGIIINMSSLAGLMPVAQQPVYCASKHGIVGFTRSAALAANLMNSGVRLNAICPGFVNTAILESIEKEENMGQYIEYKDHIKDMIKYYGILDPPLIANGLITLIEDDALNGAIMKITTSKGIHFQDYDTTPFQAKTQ", "assay": "Thermal Shift Assay for Inhibitors of HPGD (15-Hydroxyprostaglandin Dehydrogenase)", "conditions": "Recombinant HPGD thermal shift, SYPRO orange DSF, at 250 µM, stronger effect = higher value", "method": "(§1) Assay Overview: Human 15-Hydroxyprostaglandin dehydrogenase (HPGD) catalyzes the inactivation of prostaglandin E2, and plays a major role in cancer biology by antagonizing the oncogenic potential of cyclooxygenase type 2 (COX2). Studies to assess the stability of human 15-PGDH in presence of compounds was performed as described (Niesen et al., 2007) with variations. References 1. Myung SJ, Rerko RM, Yan M, Platzer P, Guda K, Dotson A, Lawrence E, Dannenberg AJ, Lovgren AK, Luo G, Pretlow TP, Newman RA, Willis J, Dawson D, Markowitz SD. 15-Hydroxyprostaglandin dehydrogenase is an in vivo suppressor of colon tumorigenesis. Proc Natl Acad Sci U S A. 2006 Aug 8;103(32):12098-102. 2. Yan M, Rerko RM, Platzer P, Dawson D, Willis J, Tong M, Lawrence E, Lutterbaugh J, Lu S, Willson JK, Luo G, Hensold J, Tai HH, Wilson K, Markowitz SD. 15-Hydroxyprostaglandin dehydrogenase, a COX-2 oncogene antagonist, is a TGF-beta-induced suppressor of human gastrointestinal cancers. Proc Natl Acad Sci U S A. 2004 Dec 14;101(50):17468-73. 3. Yang L, Amann JM, Kikuchi T, Porta R, Guix M, Gonzalez A, Park KH, Billheimer D, Arteaga CL, Tai HH, Dubois R, Carbone DP, Johnson DH. Inhibition of Epidermal Growth Factor Receptor Signaling Elevates 15-Hydroxyprostaglandin Dehydrogenase in Non-Small-Cell Lung Cancer. Cancer Res. 2007 Jun 15;67(12):5587-5593. 4. Niesen FH, Berglund H, Vedadi M: The use of differential scanning fluorimetry to detect ligand interactions that promote protein stability. Nature protocols 2007; 2:2212-2221 NIH Chemical Genomics Center [NCGC] Structural Genomics Consortium [SGC]\n(§2) HPGD was diluted to a final assay concentration of 1 uM in 100 mM Tris buffer, pH 8.0, containing 0.01% Tween-20 and 1:1000 SYPRO orange dye. The final assay volume is 10 ul, with or without 200 uM of either NAD+ or NADH. Compounds were added 1:5 from appropriate stock solutions in 10% (v/v) DMSO to comprise either 50 or 250 uM final concentrations. Heat denaturation curves were recorded using a RT-PCR instrument (Mx3005p, Agilent) applying a temperature gradient of 2 degree C/min. Analysis of the data was performed using DSF Analysis vers. 2.5 (ftp://ftp.sgc.ox.ac.uk/pub/biophysics) and Prism 5.0 (GraphPad Software, Inc.)", "values": [
      {"compound": "CC1CCCN(C(=O)c2ccc(COc3ccccc3Br)cc2)C1", "note": "(centres undefined)", "thermal shift (delta Tm)": "3.8 C (active)"},
      {"compound": "COc1ccc(-c2cc(C(F)(F)F)n3nc(C(=O)N4CCCCC4)cc3n2)cc1OC", "thermal shift (delta Tm)": "3.9 C (active)"}
    ]},
    {"target": "15-hydroxyprostaglandin dehydrogenase [NAD(+)] (Homo sapiens) (UniProt P15428)", "assay": "Thermal Shift Assay for Inhibitors of HPGD (15-Hydroxyprostaglandin Dehydrogenase)", "conditions": "Recombinant HPGD thermal shift, SYPRO orange DSF, measured here: delta Tm with NADH cofactor, at 250 µM, stronger effect = higher value", "method": "as §1, §2", "units": {"thermal shift (delta Tm)": "C"}, "values": [
      {"compound": "CC1CCCN(C(=O)c2ccc(COc3ccccc3Br)cc2)C1", "note": "(centres undefined)", "thermal shift (delta Tm)": 10.6},
      {"compound": "COc1ccc(-c2cc(C(F)(F)F)n3nc(C(=O)N4CCCCC4)cc3n2)cc1OC", "thermal shift (delta Tm)": 9.6}
    ]}
  ]
}
